Tests used:
[1] = molecular target: MAP/microtubule affinity-regulating kinase 3 (Homo sapiens) (UniProt P27448); details: at 1 µM;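 note: reported values are averaged percent inhibition of MARK3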
[2] = molecular target: T1, MAP/microtubule affinity-regulating kinase 4 (Homo sapiens) (UniProt Q96L34); details: at 0.1 µM
T1 sequence (whole entry): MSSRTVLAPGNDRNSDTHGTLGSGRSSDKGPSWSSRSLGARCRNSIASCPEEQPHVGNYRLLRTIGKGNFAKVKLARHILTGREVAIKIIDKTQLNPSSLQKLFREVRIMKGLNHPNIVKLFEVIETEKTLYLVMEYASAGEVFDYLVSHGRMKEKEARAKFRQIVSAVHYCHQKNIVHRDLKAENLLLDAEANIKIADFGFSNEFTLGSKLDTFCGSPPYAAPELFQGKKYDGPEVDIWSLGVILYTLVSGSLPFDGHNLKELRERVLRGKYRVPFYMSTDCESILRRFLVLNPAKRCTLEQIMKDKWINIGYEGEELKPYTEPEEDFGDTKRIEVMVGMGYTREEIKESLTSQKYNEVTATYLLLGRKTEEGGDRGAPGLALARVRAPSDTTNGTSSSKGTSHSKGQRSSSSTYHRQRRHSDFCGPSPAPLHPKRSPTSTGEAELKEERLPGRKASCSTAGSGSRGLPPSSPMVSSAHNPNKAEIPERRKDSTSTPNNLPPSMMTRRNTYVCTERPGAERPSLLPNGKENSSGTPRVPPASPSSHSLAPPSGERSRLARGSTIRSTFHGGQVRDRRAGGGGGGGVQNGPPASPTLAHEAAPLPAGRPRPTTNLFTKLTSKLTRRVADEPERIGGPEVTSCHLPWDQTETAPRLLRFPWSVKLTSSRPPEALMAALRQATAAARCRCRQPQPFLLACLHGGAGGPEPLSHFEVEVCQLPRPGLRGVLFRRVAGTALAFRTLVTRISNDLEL

[3] = molecular target: T1, MAP/microtubule affinity-regulating kinase 4 (Homo sapiens); details: at 1 µM
[4] = molecular target: Maternal embryonic leucine zipper kinase (Homo sapiens) (UniProt Q14680); details: at 0.1 µM
Maternal embryonic leucine zipper kinase (Homo sapiens), sequence (Q14680 whole entry, looked up): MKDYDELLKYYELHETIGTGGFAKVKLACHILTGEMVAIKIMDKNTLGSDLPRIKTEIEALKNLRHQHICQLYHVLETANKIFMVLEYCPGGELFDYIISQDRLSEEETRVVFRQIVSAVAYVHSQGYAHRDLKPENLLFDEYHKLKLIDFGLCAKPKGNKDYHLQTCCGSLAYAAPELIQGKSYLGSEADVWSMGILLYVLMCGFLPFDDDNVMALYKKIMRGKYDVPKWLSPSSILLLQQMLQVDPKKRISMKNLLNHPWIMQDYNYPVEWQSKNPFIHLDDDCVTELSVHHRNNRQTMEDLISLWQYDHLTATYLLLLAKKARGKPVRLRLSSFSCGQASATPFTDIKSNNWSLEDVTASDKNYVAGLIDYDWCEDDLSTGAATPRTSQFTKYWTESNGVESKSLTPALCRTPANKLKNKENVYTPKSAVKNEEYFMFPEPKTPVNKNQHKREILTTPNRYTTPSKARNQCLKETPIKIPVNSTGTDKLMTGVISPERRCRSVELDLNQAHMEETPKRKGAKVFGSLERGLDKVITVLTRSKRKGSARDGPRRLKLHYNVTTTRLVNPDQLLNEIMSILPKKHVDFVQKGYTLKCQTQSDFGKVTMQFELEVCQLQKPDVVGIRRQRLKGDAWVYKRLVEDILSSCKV

[5] = molecular target: Maternal embryonic leucine zipper kinase (Homo sapiens) (UniProt Q14680); details: at 1 µM
[6] = molecular target: MAP kinase-interacting serine/threonine-protein kinase 1 (Homo sapiens) (UniProt Q9BUB5); details: at 0.1 µM
MAP kinase-interacting serine/threonine-protein kinase 1 (Homo sapiens), sequence (Q9BUB5 whole entry, looked up): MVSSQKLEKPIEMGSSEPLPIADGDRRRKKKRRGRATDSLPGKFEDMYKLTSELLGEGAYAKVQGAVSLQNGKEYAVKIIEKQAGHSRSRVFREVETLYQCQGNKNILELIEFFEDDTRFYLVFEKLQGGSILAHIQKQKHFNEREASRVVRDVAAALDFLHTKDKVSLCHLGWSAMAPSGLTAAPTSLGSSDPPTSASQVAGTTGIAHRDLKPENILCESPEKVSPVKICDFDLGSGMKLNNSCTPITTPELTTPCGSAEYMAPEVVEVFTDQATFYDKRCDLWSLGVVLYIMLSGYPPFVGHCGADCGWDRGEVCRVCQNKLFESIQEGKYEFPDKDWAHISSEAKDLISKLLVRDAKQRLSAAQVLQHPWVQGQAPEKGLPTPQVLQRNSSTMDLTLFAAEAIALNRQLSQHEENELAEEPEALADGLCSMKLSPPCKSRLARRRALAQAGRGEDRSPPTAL

[7] = molecular target: MAP kinase-interacting serine/threonine-protein kinase 1 (Homo sapiens) (UniProt Q9BUB5); details: at 1 µM
[8] = molecular target: MAP kinase-interacting serine/threonine-protein kinase 2 (Homo sapiens) (UniProt Q9HBH9); details: at 0.1 µM
MAP kinase-interacting serine/threonine-protein kinase 2 (Homo sapiens), sequence (Q9HBH9 whole entry, looked up): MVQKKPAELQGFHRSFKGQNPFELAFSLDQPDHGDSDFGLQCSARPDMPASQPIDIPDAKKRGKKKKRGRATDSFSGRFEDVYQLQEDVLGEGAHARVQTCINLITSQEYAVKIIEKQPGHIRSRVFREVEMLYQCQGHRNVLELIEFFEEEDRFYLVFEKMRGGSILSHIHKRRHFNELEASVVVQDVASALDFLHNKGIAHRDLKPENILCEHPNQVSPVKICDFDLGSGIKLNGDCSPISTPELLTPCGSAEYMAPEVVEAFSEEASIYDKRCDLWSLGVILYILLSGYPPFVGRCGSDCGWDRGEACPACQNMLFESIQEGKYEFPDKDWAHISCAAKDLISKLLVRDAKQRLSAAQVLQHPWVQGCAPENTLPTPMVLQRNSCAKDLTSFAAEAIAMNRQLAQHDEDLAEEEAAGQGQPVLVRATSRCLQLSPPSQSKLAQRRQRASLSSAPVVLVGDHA

[9] = molecular target: MAP kinase-interacting serine/threonine-protein kinase 2 (Homo sapiens) (UniProt Q9HBH9); details: at 1 µM
[10] = molecular target: Serine/threonine-protein kinase MARK2 (Homo sapiens) (UniProt Q7KZI7); details: at 0.1 µM;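 note: mean percent inhibition of PAR-1Balpha kinase activity, reported from the GSK PKIS screen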
Serine/threonine-protein kinase MARK2 (Homo sapiens), sequence (Q7KZI7 whole entry): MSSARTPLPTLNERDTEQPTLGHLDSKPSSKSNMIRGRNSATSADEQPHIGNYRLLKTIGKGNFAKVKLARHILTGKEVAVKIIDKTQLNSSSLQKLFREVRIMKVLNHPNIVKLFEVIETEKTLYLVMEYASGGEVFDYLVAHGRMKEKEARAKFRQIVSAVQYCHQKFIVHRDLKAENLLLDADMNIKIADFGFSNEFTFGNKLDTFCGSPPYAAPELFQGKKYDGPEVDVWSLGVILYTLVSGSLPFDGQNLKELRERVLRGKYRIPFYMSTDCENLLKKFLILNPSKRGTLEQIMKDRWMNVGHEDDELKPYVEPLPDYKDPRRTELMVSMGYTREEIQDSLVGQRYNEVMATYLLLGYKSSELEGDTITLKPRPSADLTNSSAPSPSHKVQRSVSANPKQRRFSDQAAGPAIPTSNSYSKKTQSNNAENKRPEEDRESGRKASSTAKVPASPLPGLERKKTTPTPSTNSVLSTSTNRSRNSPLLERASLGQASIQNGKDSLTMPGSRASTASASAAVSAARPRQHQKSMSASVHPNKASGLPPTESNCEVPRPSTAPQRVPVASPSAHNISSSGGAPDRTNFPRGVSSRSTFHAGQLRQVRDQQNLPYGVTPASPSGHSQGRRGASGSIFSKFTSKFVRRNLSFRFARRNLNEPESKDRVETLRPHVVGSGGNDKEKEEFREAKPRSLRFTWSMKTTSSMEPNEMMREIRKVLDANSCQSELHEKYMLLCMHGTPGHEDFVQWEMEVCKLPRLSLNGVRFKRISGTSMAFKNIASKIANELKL

MAP/microtubule affinity-regulating kinase 3 (Homo sapiens), sequence (P27448 whole entry, looked up): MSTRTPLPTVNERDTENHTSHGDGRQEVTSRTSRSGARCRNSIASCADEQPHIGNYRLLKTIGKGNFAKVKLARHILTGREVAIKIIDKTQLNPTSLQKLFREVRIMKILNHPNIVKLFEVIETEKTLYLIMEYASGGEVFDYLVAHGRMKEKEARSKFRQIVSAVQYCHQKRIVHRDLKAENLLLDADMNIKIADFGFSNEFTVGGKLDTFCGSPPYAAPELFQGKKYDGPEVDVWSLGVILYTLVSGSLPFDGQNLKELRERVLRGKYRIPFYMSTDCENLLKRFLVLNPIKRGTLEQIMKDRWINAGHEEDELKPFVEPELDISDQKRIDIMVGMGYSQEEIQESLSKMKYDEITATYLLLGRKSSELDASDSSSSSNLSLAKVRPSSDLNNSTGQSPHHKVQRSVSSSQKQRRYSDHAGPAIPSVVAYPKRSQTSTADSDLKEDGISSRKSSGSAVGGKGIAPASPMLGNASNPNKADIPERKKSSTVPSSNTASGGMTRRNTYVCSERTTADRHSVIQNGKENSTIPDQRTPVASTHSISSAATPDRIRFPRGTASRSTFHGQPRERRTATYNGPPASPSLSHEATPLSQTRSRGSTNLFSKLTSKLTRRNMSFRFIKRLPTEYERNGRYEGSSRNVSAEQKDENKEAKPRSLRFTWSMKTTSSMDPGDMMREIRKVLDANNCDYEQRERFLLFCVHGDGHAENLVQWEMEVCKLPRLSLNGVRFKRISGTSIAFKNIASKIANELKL

| SMILES | inhibition [1] | inhibition [2] | inhibition [3] | inhibition [4] | inhibition [5] | inhibition [6] | inhibition [7] | inhibition [8] | inhibition [9] | inhibition [10] |
| --- | --- | --- | --- | --- | --- | --- | --- | --- | --- | --- |
| COc1cc(C=NNc2ncnc3c2cnn3Cc2ccccc2)ccc1O | 4.6% | 1.11% | 3.25% | 13.2% | 47.1% | -2.04% | 0.25% | -0.35% | 1.29% | 1.79% |
| NS(=O)(=O)c1ccc(-c2ccc3c(NC(=O)C4CC4)n[nH]c3c2)cc1 | 5.56% | 0.63% | 2.61% | 0.83% | 1.42% | 4.28% | 17.9% | 0.71% | 6.29% | 0.75% |
| NS(=O)(=O)c1ccc(N/C=C2\C(=O)Nc3ccc4ncsc4c32)cc1 | 42.9% | 11% | 46.3% | 38.6% | 89.5% | 4.69% | 24% | 0.94% | 10.5% | 6.29% |
| COc1cc2c(cc1Nc1nc(Nc3ccsc3C(N)=O)c3cc[nH]c3n1)N(C(=O)CN(C)C)CCC2 | 4.97% | 0.47% | 0.65% | 1.24% | 11.3% | 0.63% | 0.17% | -0.68% | 0.28% | 2.05% |
| CCn1c(-c2nonc2N)nc2c(C#CC(C)(C)O)ncc(OCC3CCNCC3)c21 | 68.8% | 10.5% | 54.5% | 6.83% | 31.6% | 1.39% | 9.05% | 0.56% | 4.38% | 11.3% |
| NC(=O)c1sc(-n2cnc3cc(C(F)(F)F)ccc32)cc1OCc1ccccc1Br | 0.82% | 2.12% | 1.92% | 4.69% | 0.55% | 1.99% | 2.87% | 1.3% | 2.88% | -0.02% |
| COc1cccc(-n2ncc3c(N/N=C/c4ccncc4)ncnc32)c1 | 7.7% | 1.15% | 5.01% | 2.47% | 6.51% | 23.2% | 70.4% | 15.2% | 59.2% | 1.24% |
| CCn1c(-c2nonc2N)nc2c(C#CCN)ncc(OCCCN)c21 | 11.4% | 3.8% | 6.19% | -1.84% | 16% | -0.19% | 7.05% | 5.13% | 10.2% | 7.01% |
| Nc1nonc1-c1nc2cnccc2n1C1CCCCC1 | 24.2% | 2.83% | 10.8% | 10.3% | 74.6% | -0.38% | 4.63% | 0.19% | 8.42% | 3.67% |
| Fc1ccc(-c2ncn(C3CCNCC3)c2-c2ccnc(Oc3ccccc3)n2)cc1 | -0.46% | 1.68% | 1.42% | 3.76% | 4.43% | 1.38% | 2.07% | 1.12% | 0.76% | -1.21% |
| CCn1c(-c2nonc2N)nc2c(C#CC(C)(C)O)ncc(OC[C@@H]3CCCN3)c21 | 67.9% | 11.6% | 55.2% | 1.75% | 18.4% | 1.39% | 1.82% | 0.48% | -0.07% | 12.9% |
| Cc1cc(-c2ccco2)cc(C)c1/C=C/c1cncc(-c2nn[nH]n2)c1 | 1.64% | 1.35% | 1.35% | 1.3% | 0.19% | 3.16% | 29.9% | 4.58% | 35.2% | 1.91% |
| COc1cccc(COc2cc(-n3cnc4ccccc43)sc2C(N)=O)c1 | 2.02% | 1.15% | 1% | -2.92% | -8.42% | 1.73% | 12% | -0.04% | 6.31% | -2.23% |
| CCn1c(-c2nonc2N)nc2c(C#CC(C)(C)O)nc(O[C@@H](CN)c3ccccc3)cc21 | 101% | 74.5% | 90.7% | 42.2% | 90.4% | 0.51% | 6.37% | 5.3% | 33.1% | 63.9% |
